Assay results reported in PubChem BioAssay (NCI).
About 79,000 compounds went through this panel and 15% of them were active in at least one assay; those are over-represented in the sample as a whole. Rule as the data show it: active = growth inhibition above about 70%; inactive = the rest.

Columns and labels:
[1] = NCI Yeast Anticancer Drug Screen. Data for the rad50 strain (AID 155);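 also: 0% = growth of vehicle-only cultures of the same strain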; conditions: S. cerevisiae rad50 strain growth inhibition; at 50.0 µM; active compounds read high
Summary of the method: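 DNA repair mutant yeast, compound exposure, growth read-out; inhibition is taken relative to vehicle.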

[2] = NCI Yeast Anticancer Drug Screen. Data for the mec2-1 strain (AID 157); conditions: S. cerevisiae mec2-1 strain, at 50.0 µM, active compounds read high
Summary of the method: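 Yeast mec2-1 mutant treated with compound. Readout: growth inhibition vs vehicle controls.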

[3] = NCI Yeast Anticancer Drug Screen. Data for the sgs1 mgt1 strain (AID 161);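 also: 0% = growth of cultures given vehicle only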; conditions: S. cerevisiae sgs1 mgt1 strain, at 50.0 µM, active compounds read high
Summary of the method: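 Genetically altered yeast, compound exposure, growth inhibition relative to vehicle.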

[4] = NCI Yeast Anticancer Drug Screen. Data for the cln2 rad14 strain (AID 165);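 also: 0% = growth equal to vehicle treated cultures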; conditions: S. cerevisiae cln2 rad14 strain, at 50.0 µM, active compounds read high
Summary of the method: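 cln2 rad14 yeast strain; compound exposure; growth inhibition read vs vehicle controls.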

[5] = NCI Yeast Anticancer Drug Screen. Data for the bub3 strain (AID 167); conditions: S. cerevisiae bub3 mutant strain, at 50.0 µM, active compounds read high
Summary of the method: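 In this screen, a yeast mutant lacking normal mitotic checkpoint function is challenged with compound. Relative growth versus vehicle gives the inhibition value.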

[6] = NCI Yeast Anticancer Drug Screen. Data for the mlh1 rad18 strain (AID 175); conditions: S. cerevisiae mlh1 rad18 strain growth inhibition; at 50.0 µM; active compounds read high
Summary of the method: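 Yeast w/ defined DNA-repair lesions; compound exposure; growth vs vehicle controls → % inhibition.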

Measured: growth inhibition

CC(=O)C1=C(O)/C(=C/c2ccccc2)NC1=O
inactive: [1] 8.05% | [2] 5.15% | [3] -6.3% | [4] -35.5% | [5] -13.2% | [6] -3.2%

O=S1(=O)C(c2ccc(F)cc2)=C(O)c2cc3ccccc3nc21
inactive: [1] 29.2% | [2] 30.9% | [3] 27% | [4] 21.4% | [5] -8.85% | [6] 23.2%

CC(=O)OCC(=O)[C@@]1(O)CC[C@H]2[C@@H]3CCC4=CC(=O)CC[C@]4(C)[C@H]3[C@@H](O)C[C@@]21C
inactive: [1] -20.6% | [2] -17.4% | [3] -3.2% | [4] -20.3% | [5] -23.1% | [6] -38.5%

OC(CN1CCc2ccccc2C1)c1ccccc1 (stereo not drawn)
inactive: [1] 42.5% | [2] 8.05% | [3] 49% | [4] 27% | [5] 39.4% | [6] 35.8%

COc1ccc(N=Cc2ccc(OC(=O)c3ccccc3)c(OC)c2)cc1
inactive: [1] 2.15% | [2] 0.5% | [3] 0.55% | [4] -0.8% | [5] 13.3% | [6] -23.5%

Cc1ccc(CNC(=O)Nc2c(C)cccc2C)cc1C
inactive: [1] 8.8% | [2] 2.55% | [3] 9.75% | [4] -6.3% | [5] 14.4% | [6] 3.45%

COc1ccccc1N1C(=O)C2C3c4ccccc4C(OC(C)=O)(c4ccccc43)C2C1=O (stereo not drawn)
inactive: [1] -19.8% | [2] -13.6% | [3] 4.25% | [4] 3.4% | [5] -14.8% | [6] 12.9%

CCC(=O)C12OC3OC(C)(C)OC3C1OC(C)(C)O2 (stereo not drawn)
inactive: [1] 0.25% | [2] 0.75% | [3] -15.2% | [4] 25.1% | [5] -1.9% | [6] 4.7%

C/C(=C\c1ccccc1)C(=O)C1C(c2ccccc2)CC(=O)C(C)C1c1ccccc1 (stereo not drawn)
inactive: [1] -3.65% | [2] -11.7% | [3] -27.3% | [4] -36.5% | [5] -0.5% | [6] 2.35%

NC1=NN(c2ccccc2)C(=O)C1C(=O)CCC(=O)Nc1cccc(Cl)c1 (stereo not drawn)
inactive: [1] 9.9% | [2] -1.8% | [3] -11.4% | [4] 18.2% | [5] 5.35% | [6] 2.1%

Cc1[nH]c(=O)nc(CC(O)(c2ccccc2)c2ccccc2)c1-c1ccccc1
inactive: [1] -31.6% | [2] -38.1% | [3] -22% | [4] 14.2% | [5] -6.05% | [6] -26.1%

COC1=CC(=O)[C@H]2[C@H](C)C(c3ccccc3)[C@@]2(C)C1=O (stereo partly drawn)
inactive: [1] -21.5% | [2] -1.5% | [3] -16.6% | [4] 2.1% | [5] -0.05% | [6] -20.2%

COC(=O)C(=O)C(C(=O)C(=O)Nc1nc(=S)[nH][nH]1)c1nc2ccc([N+](=O)[O-])cc2[nH]c1=O (stereo not drawn)
inactive: [1] 36% | [2] 20.6% | [3] 11.1% | [4] -17.6% | [5] 22.4% | [6] 18.9%

CC(=O)c1ccc(OCc2ccccc2)c(OCc2ccccc2)c1
inactive: [1] 2.45% | [2] 0.8% | [3] 22.8% | [4] 10.9% | [5] 22.1% | [6] 11.2%

CC(=O)C1(C(C)=O)OC2c3ccccc3C=CN2C=C1C=O (stereo not drawn)
inactive: [1] 6.6% | [2] 1.35% | [3] 14.6% | [4] 4.45% | [5] 6.05% | [6] 11.1%

Cc1cccc(Cl)c1NC(=O)c1cccc([N+](=O)[O-])c1
inactive: [1] 0.15% | [2] 40.6% | [3] 22.9% | [4] -7.95% | [5] 32.4% | [6] 46.4%

NNC(=O)c1c[nH]c2ccccc2c1=O
inactive: [1] 3.7% | [2] 13.1% | [3] 0.85% | [4] -20.6% | [5] 5.1% | [6] 5.4%

CC1=NN(C(=O)CC(=O)Nc2cccc(Cl)c2)C(=O)C1N=Nc1ccc(S(=O)(=O)c2ccc(N=NC3C(=O)N(C(=O)CC(=O)Nc4cccc(Cl)c4)N=C3C)cc2)cc1 (stereo not drawn)
inactive: [1] 36.5% | [2] 15.2% | [3] 23.4% | [4] -1.9% | [5] -25.4% | [6] 22.4%
